# RGS16-Gao: modulators of RGS16 binding to Galphao, primary screen, biochemical, human proteins, multiplexed bead flow cytometry; Regulator of G-protein signaling 16 (Homo sapiens) + Guanine nucleotide-binding protein …; bead-based flow cytometry RGS16-Galphao binding, fluorescence; actives lie on both sides; binding response (% of control), % at 10 µM; hit rate 0.38% among 220,000; AID 1441, 2008;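 further: Galphao activated by GDP with aluminum fluoride before binding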
# RGS4-Gao reg: modulators of RGS4 binding to Galphao, primary screen, biochemical, multiplexed bead flow cytometry; Guanine nucleotide-binding protein G(o) subunit alpha (Homo sapiens), P09471; actives lie on both sides; hit rate 0.33% among 220,000; binding response (% of control), % at 10 µM; in the data active means binding response below about 49% or above about 150%; inactive means in between;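 further: fluorescent Galphao activated with aluminum fluoride binding bead-coupled RGS4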
# Target sequence (P09471 whole entry, looked up): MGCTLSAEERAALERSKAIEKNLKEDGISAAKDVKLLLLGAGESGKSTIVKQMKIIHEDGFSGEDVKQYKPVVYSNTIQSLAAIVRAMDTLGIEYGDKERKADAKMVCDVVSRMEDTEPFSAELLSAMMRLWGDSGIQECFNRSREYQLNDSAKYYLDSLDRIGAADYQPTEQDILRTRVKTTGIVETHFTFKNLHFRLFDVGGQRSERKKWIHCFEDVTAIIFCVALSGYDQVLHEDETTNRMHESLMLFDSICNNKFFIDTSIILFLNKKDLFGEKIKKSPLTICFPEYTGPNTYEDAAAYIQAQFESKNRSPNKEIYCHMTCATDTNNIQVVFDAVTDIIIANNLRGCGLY
# GSH fluor: compound fluorescence on glutathione beads, profiling panel, artefact control, biophysical, 488/530 nm, flow cytometry; fluorescence (KMESF) at 10 µM; GSH beads flow cytometry, compound fluorescence 488/530 nm; stronger effect = higher value; AID 1776, 2009; hit rate 0.25% among 190,000; in the data active means fluorescence above about 89;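 further: glutathione beads carrying GST-tagged Bcl family fusion proteins plus one bare bead set; values are compound well signal with DMSO vehicle wells as background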
# RGS7-Gao reg: RGS7-Galphao binding modulators, primary screen, biochemical, multiplexed bead flow cytometry; hit rate 0.35% among 220,000; Guanine nucleotide-binding protein G(o) subunit alpha (Homo sapiens), P09471; binding response (% of control), % at 10 µM; actives lie on both sides; in the data active means binding response below about 49% or above about 150%; inconclusive means no clear call, values can overlap the other calls; inactive means in between;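 further: fluorescent Galphao held in activated GDP-AlF4 state binding bead-coupled RGS7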
# Avidin bead fluor: green autofluorescence of compounds with avidin beads – biophysical, 488/530 nm, flow cytometry, artefact control, profiling panel | compound fluorescence 488/530 nm; stronger effect = higher value | fluorescence (KMESF) at 10 µM | hit rate 0.38% among 220,000 | AID 1775, 2009; in the data active means fluorescence above about 47
# RGS8-Gao: RGS8-Galphao binding modulators, primary screen, biochemical, multiplexed bead flow cytometry; response (percent of control binding), % at 10 µM; actives lie on both sides; Guanine nucleotide-binding protein G(o) subunit alpha (Homo sapiens), P09471; AID 1423, 2008; hit rate 0.34% among 220,000; in the data active means response below about 60% or above about 140%; inactive means in between;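 further: Galphao activated as the GDP aluminium fluoride complex binding bead-coupled RGS8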
# RGS4-Gao HTS: modulators of RGS–Galpha-o binding, primary screen, biochemical, multiplexed beads, flow cytometry, RGS4/7/8/16/19. AID 1504, 2009. hit rate 99% among 1,600. multiplexed bead flow cytometry. RGS4–Galpha-o binding response, % at 10 µM. shares compounds with RGS16-Gao;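 further: fluorescently labeled Galpha-o bound to GDP with aluminium fluoride binding biotinylated RGS beads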
# Biotin-avidin: disruption of biotin probe capture by avidin, counter-screen for RGS protein interaction modulators, biochemical, flow cytometry, bead-based | 1,700 tested, under 10 active | shares compounds with RGS16-Gao | AID 1783, 2009 | streptavidin beads, fluorescein-biotin binding | inhibition, % at 10 µM;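 active means inhibition above 50%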;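 further: median green fluorescence of gated singlet beads compared with DMSO control wells; 0% = DMSO wells and 100% = complete loss of bead fluorescence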
# RGS8-Gao confirm: RGS8-Galphao binding modulators, confirmation, biochemical, multiplexed bead flow cytometry, single concentration | shares compounds with RGS16-Gao | bead-based flow cytometry RGS8-Galphao binding, fluorescence; actives lie on both sides | binding response (% of control), % at 10 µM | hit rate 3% among 1,700 | AID 1836, 2009; in the data active means binding response below about 72% or above about 130%; inactive means in between;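 further: Galphao activated as GDP AlF4 complex before binding bead RGS8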
# RGS7-Gao single: RGS7-Galphao binding modulators, confirmation, biochemical, multiplexed bead flow cytometry, single concentration; shares compounds with RGS16-Gao; bead-based flow cytometry RGS7-Galphao binding; actives lie on both sides; response (percent of control binding), % at 10 µM; hit rate 7.8% among 1,700; AID 1837, 2009; in the data active means response below about 75% or above about 130%; inactive means in between;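 further: fluorescent Galphao activated with GDP and aluminum fluoride binding bead-coupled RGS7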
# RGS16-Gao single: modulators of RGS16-Galphao protein binding, confirmation, biochemical, single concentration, multiplexed bead flow cytometry. shares compounds with RGS16-Gao. bead-based flow cytometry; actives lie on both sides. response (% of control binding), % at 10 µM. hit rate 4% among 1,700; in the data active means response below about 74% or above about 130%; inactive means in between;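 further: Galphao activated as the GDP aluminium fluoride complex binding bead-coupled RGS16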
# RGS4-Gao single: modulators of RGS4-Galphao protein binding, confirmation, biochemical, single concentration, multiplexed bead flow cytometry; actives lie on both sides; binding response (% of control), % at 10 µM; AID 1840, 2009; hit rate 4% among 1,700; shares compounds with RGS16-Gao; in the data active means binding response below about 74% or above about 130%; inactive means in between
# RGS19-Gao single: regulators of RGS19-Galphao binding, confirmation, biochemical, single point, multiplexed bead flow cytometry; shares compounds with RGS16-Gao; bead-based flow cytometry RGS19-Galphao binding; actives lie on both sides; response (percent of control binding), % at 10 µM; hit rate 5% among 1,700; AID 1841, 2009; in the data active means response below about 50% or above about 160%; inactive means in between;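 further: 100% = no compound control and 0% = blank background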
# Numbers without * were called inactive; ? = inconclusive; . = no result given; [ ] = another dose, or the depositor's remark. This is a sample that favours compounds with a hit; in the whole collection about 1.2% have one here. Unless noted, how the calls were made is not given here.
SMILES,RGS16-Gao,RGS4-Gao reg,GSH fluor,RGS7-Gao reg,Avidin bead fluor,RGS8-Gao,RGS4-Gao HTS,Biotin-avidin,RGS8-Gao confirm,RGS7-Gao single,RGS16-Gao single,RGS4-Gao single,RGS19-Gao single
CCOC(=O)c1c(C)n(Cc2ccc3c(c2)OCO3)c2ccc(O)cc12,95,94,249*,92,7,97,.,.,.,.,.,.,.
COc1ccccc1OCC#CCN1CCCC(C)C1 (configuration not stated),104,101,15,?,10,102,.,.,.,.,.,.,.
CCOP(=O)(OCC)C(O)c1ccccc1 (configuration not stated),101,108,.,?,4,104,.,.,.,.,.,.,.
BrCC1C[n+]2c(SCc3ccccc3)nc3sc4c(c3c2O1)CCCC4 (configuration not stated),221*[activator],249*[activator],.,?,117*,119,.,0,93,89,91,93,85
COc1ccccc1-n1c(O)c(C=Nc2c(C)n(C)n(-c3ccccc3)c2=O)c(=O)[nH]c1=O,100,99,261*,102,8,102,.,.,.,.,.,.,.
O=C(/C=C/c1c[nH]c2ccccc12)c1c(O)n(CCc2ccccc2)c(=O)[nH]c1=O,104,104,.,?,8,102,.,.,.,.,.,.,.
